Measurements as given in PubChem BioAssay (NCATS).
Results filed as inconclusive are left out. The source made the active and inactive calls. Calls come from the whole dose curve; as a rule, active = well fitted cell-killing curve with a large enough effect; inconclusive = small, poorly fitted or top-dose-only effect; inactive = flat fitted curve, though single readings scatter.

Tests used:
[1] = Cell Viability - LYMP2-002 (AID 977); conditions: LYMP2-002 lymphoblastoid cell viability, qHTS; series mostly up to 92.2 µM;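 note: compound exposure lasted 24 h at 37 °C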
Summary of the method: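 Cytotoxicity is scored as concentration-dependent loss of cellular ATP in a human lymphoblastoid line after 24 hr compound treatment at 37 C. AC50 is obtained by modelling concentration-response data with the Hill equation.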

[2] = Cell Viability - LYMP2-006 (AID 978); conditions: LYMP2-006 lymphoblastoid cell viability, qHTS; series mostly up to 92.2 µM;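 note: cells exposed to compound for 24 hours; nearly all actives have a fitted effect of over 60% in size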
Summary of the method: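 qHTS, 1536-well; 2500 cells/well, 5 hr 37 C; cpd 24 hr 37 C; CellTiter-Glo 30 min RT; luminescence. Tetraoctylammonium bromide pos. ctrl. AC50 via Hill eqn.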

[3] = Cell Viability - LYMP2-007 (AID 979); conditions: LYMP2-007 lymphoblastoid cell viability; series mostly up to 92.2 µM;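 note: cells exposed to compound for 24 h before reading; nearly all actives have a fitted effect of over 60% in size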
Summary of the method: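 Acute toxicity is scored as a concentration-dependent fall in intracellular ATP in human lymphoblastoid cells treated 24 hr at 37 C, measured by luciferase luminescence; Hill-equation modelling yields AC50.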

[4] = Cell Viability - LYMP2-008 (AID 980); conditions: LYMP2-008 lymphoblastoid cell viability, qHTS; series mostly up to 92.2 µM; note: nearly all actives have a fitted effect of over 60% in size
Summary of the method: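 Acute cytotoxicity is scored as concentration-dependent loss of cellular ATP in a human lymphoblastoid line after 24 hr treatment at 37 C. ATP is quantified by luciferase luminescence.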

[5] = Cell Viability - LYMP2-010 (AID 981); conditions: LYMP2-010 lymphoblastoid cell viability, qHTS; series mostly up to 92.2 µM;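 note: cells exposed to compound for 24 hours at 37 °C; nearly all actives have a fitted effect of over 55% in size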
Summary of the method: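 Acute toxicity is scored as a concentration-dependent loss of cellular ATP in human lymphoblastoid cells after 24 hr compound exposure in complete medium. Tetraoctylammonium bromide is the positive control.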

[6] = Cell Viability - LYMP2-012 (AID 982); conditions: LYMP2-012 lymphoblastoid cell viability qHTS; series mostly up to 92.2 µM;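 note: cellular ATP by luciferase luminescence where a drop means cytotoxicity; cells exposed to compound for one day before reading; nearly all actives have a fitted effect of over 55% in size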
[7] = Cell Viability - LYMP2-014 (AID 983); conditions: LYMP2-014 lymphoblastoid cells, viability qHTS; series mostly up to 92.2 µM;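 note: cells exposed to compound for 24 h at 37 °C; nearly all actives have a fitted effect of over 50% in size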
Summary of the method: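 Decrease in intracellular ATP after 24 hr treatment at 37 C, measured by luciferase luminescence, indicated cytotoxicity. Concentration-response data were fitted with the standard Hill equation to give AC50.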

[8] = Cell Viability - LYMP2-016 (AID 984); conditions: LYMP2-016 lymphoblastoid cell viability, qHTS; series mostly up to 92.2 µM;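 note: cells exposed to compound for 24 hours at 37 °C; nearly all actives have a fitted effect of over 55% in size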
Summary of the method: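 qHTS, 1536-well: 2500 LYMP2-016 cells/well, 5 hr 37 C, compound added, 24 hr 37 C, CellTiter-Glo 30 min RT, luminescence. Tetraoctylammonium bromide positive control. AC50 via Hill fit.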

[9] = Cell Viability - LYMP2-018 (AID 985); conditions: LYMP2-018 lymphoblastoid cells, viability (qHTS); series mostly up to 92.2 µM;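 note: compound exposure lasted 24 hr at 37 °C; nearly all actives have a fitted effect of over 50% in size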
Summary of the method: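 Acute cytotoxicity is scored as a concentration-dependent drop in intracellular ATP after 24 hr exposure of the lymphoblastoid line in complete culture medium, measured by luciferase luminescence. Potency is expressed as AC50 from Hill modelling.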

[10] = Cell Viability - LYMP2-025 (AID 976); conditions: LYMP2-025 lymphoblastoid cell viability; series mostly up to 92.2 µM;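 note: cells exposed to compound for 24 h at 37 °C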
Summary of the method: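 In qHTS format, LYMP2-025 lymphoblastoid cells in complete culture medium received compound for 24 hr; ATP-based CellTiter-Glo signal gave viability, with AC50 derived by Hill equation.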

Measured: Potency
Potency is the fitted concentration of half-maximal effect.

O=C(O)c1cc(O)c(O)c(O)c1
not listed: [10]
inactive: all other assays above

c1ccc2sc(SSc3nc4ccccc4s3)nc2c1
not listed: [3]
inactive: all other assays above

CC1(C)S[C@@H]2[C@H](NC(=O)[C@H](N)c3ccccc3)C(=O)N2[C@H]1C(=O)O
inactive: all assays above

Nc1ccc([N+](=O)[O-])cc1O
inactive: all assays above

COc1cc(CNC(=O)CCCC/C=C/C(C)C)ccc1O
not listed: [9]
inactive: all other assays above

COc1cc(/C=C/C(=O)CC(=O)/C=C/c2ccc(O)c(OC)c2)ccc1O
active: [10] 50.1 µM | [1] 39.8 µM | [2] 25.1 µM | [3] 25.1 µM | [4] 25.1 µM | [5] 25.1 µM | [6] 31.6 µM | [8] 39.8 µM | [9] 39.8 µM

C#C[C@]1(O)CC[C@H]2[C@@H]3CCc4cc(O)ccc4[C@H]3CC[C@@]21C
inactive: all assays above

O=C(O)/C=C\C(=O)O
inactive: all assays above

Nc1ccc(O)c(C(=O)O)c1
inactive: all assays above

O=C1CN(/N=C/c2ccc([N+](=O)[O-])o2)C(=O)N1
inactive: [10] | [6]

CN1CCC[C@H]1c1cccnc1
inactive: all assays above

CN(C)c1ccc(N=NS(=O)(=O)O)cc1
inactive: all assays above

N=C1N=C(N)c2cc3ccccc3cc21
active: [2] 50.1 µM | [3] 39.8 µM | [4] 39.8 µM | [5] 39.8 µM | [6] 39.8 µM | [7] 39.8 µM | [8] 39.8 µM | [9] 39.8 µM

CC(C)NCC(O)COc1cccc2ccccc12 (stereo not drawn)
inactive: all assays above

Nc1ccc(O)c([N+](=O)[O-])c1
inactive: all assays above

CN(C)CCC(c1ccc(Cl)cc1)c1ccccn1 (stereo not drawn)
not listed: [5] | [6]
inactive: all other assays above

CN(C)c1ccc(C(=C2C=CC(=[N+](C)C)C=C2)c2ccccc2)cc1
active: [10] 0.501 µM | [1] 0.398 µM | [2] 0.501 µM | [3] 0.251 µM | [4] 0.316 µM | [5] 0.251 µM | [6] 0.158 µM | [7] 0.251 µM | [8] 0.501 µM | [9] 0.199 µM

Nc1nc2ccc([N+](=O)[O-])cc2s1
not listed: [5]
inactive: all other assays above

NCCO
inactive: all assays above

CCCCCCCCCCCCCCCCCC(=O)O
inactive: all assays above

c1cnc2c(c1)ccc1cccnc12
active: [9] 25.1 µM

S=c1[nH]c2ccccc2s1
inactive: all assays above

O=c1cc(-c2ccccc2)oc2ccccc12
inactive: all assays above

Oc1ccccc1O
inactive: [10] | [3] | [4] | [8]

CCCOC(=O)c1ccc(O)cc1
inactive: all assays above
